Records with an inconclusive call do not appear. Calls of active or inactive are those of the source.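 How the source made its calls, unless noted: active means percent response above 42, roughly 3 SD of non-fluorescent test compounds; inactive means the rest.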

Assay [1] can be described thus: rapamycin-like changes in RPL19A-GFP expression – cell-based, S. cerevisiae, multiplex flow cytometry, primary screen (AID 1862; in the data active means percent of DMSO control GFP below about 86%;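 further: lower values mimic rapamycin by blocking the RPL19A rise seen in DMSO cells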). The conditions noted are these: S. cerevisiae RPL19A-GFP strain, flow cytometry fluorescence, 3 h; at 10 µM; stronger effect = lower value. (In general: In flow cytometry, cells or beads pass a laser one at a time.)
Assay [2] can be described thus: TOR pathway GLN3 branch reporter MEP2-GFP changes – S. cerevisiae, multiplex flow cytometry, primary screen (AID 1867;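 active means GFP response, as percent of the DMSO control, above the screen-wide mean plus 3 SD, about 139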;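 further: median GFP channel fluorescence of barcode-gated MEP2-GFP cells measured by flow cytometry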). The conditions noted are these: S. cerevisiae MEP2-GFP strain, 3 h, at 10 µM, stronger effect = higher value, 100% means same as DMSO wells.
Assay [3] is described as follows: TOR pathway RTG branch CIT2 reporter changes – S. cerevisiae, GFP fusion, multiplex flow cytometry, primary screen (AID 1870;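 active means percent response above a set limit, the screen-wide mean plus 3 SD, cut at about 130% in these data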;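 further: barcoded CIT2-GFP strain pooled with four other GFP strains with rapamycin as positive control; median GFP fluorescence per well over plate mean of DMSO wells so 100% = DMSO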). The conditions noted are these: S. cerevisiae CIT2-GFP expression, 3 h, at 10 µM, stronger effect = higher value.
Assay [4] can be described thus: TOR pathway LAP4-GFP level changes – S. cerevisiae, multiplex flow cytometry, primary screen (AID 1873;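 active means GFP signal, as percent of the solvent control, above the screen mean plus 3 SD, about 149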). The conditions noted are these: S. cerevisiae LAP4-GFP expression, 3 h, at 10 µM, stronger effect = higher value.
Assay [5] can be described thus: yeast AGP1-GFP level changes, GLN3 branch – cell-based, multiplex flow cytometry, S. cerevisiae, primary screen (AID 1887;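 active means GFP signal above the screen-wide mean plus 3 SD, that is over about 124.5% of the solvent control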;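 further: AGP1-GFP fusion strain of S. cerevisiae within a five-strain barcoded multiplex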). The conditions noted are these: 3 h, at 10 µM, stronger effect = higher value.
Assay [6] is described as follows: reduced mouse 2C T cell binding to pMHC/ICAM-1 vesicles – MLPCN validation set, flow cytometry, LFA-1/ICAM-1 modulator project, pilot screen (AID 2523;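 active means response below a set limit, under 55% cells CD8-positive and vesicle-bound, and CD8 cells' 90th-percentile brightness under 279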;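 on vesicle binding response: mean PE anti-B7-1 fluorescence of CD8+ cells relative to row control; 100% = QL9-loaded vesicles with DMSO vehicle in the same plate row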). The conditions noted are these: 2C mouse CD8+ T cells, at 7 µM, stronger effect = lower value; double positive events: measured here: CD8+/vesicle+ event percentage.
For assay [7], the target named is Integrin beta-1 (Homo sapiens) + Integrin alpha-4 (Homo sapiens) (UniProt P13612+P05556). The assay can be described thus: alpha4beta1 integrin LIBS antibody binding reduction – U937 cells, HUTS-21 mAb, flow cytometry, validation set, VLA-4 allosteric modulator project, pilot screen (AID 2674;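 active means inhibition above 50%, about 3 SD of the validation set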;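 further: antibody binding induced by the VLA-4 ligand LDV present at three times its Kd; 0% = LDV ligand with antibody and no compound and 100% = antibody without LDV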). The conditions noted are these: HUTS-21 LIBS mAb binding, at 6.7 µM, stronger effect = higher value, binding induced by LDV ligand.
Sequence of Integrin beta-1 (Homo sapiens) + Integrin alpha-4 (Homo sapiens) (P05556 whole entry, looked up): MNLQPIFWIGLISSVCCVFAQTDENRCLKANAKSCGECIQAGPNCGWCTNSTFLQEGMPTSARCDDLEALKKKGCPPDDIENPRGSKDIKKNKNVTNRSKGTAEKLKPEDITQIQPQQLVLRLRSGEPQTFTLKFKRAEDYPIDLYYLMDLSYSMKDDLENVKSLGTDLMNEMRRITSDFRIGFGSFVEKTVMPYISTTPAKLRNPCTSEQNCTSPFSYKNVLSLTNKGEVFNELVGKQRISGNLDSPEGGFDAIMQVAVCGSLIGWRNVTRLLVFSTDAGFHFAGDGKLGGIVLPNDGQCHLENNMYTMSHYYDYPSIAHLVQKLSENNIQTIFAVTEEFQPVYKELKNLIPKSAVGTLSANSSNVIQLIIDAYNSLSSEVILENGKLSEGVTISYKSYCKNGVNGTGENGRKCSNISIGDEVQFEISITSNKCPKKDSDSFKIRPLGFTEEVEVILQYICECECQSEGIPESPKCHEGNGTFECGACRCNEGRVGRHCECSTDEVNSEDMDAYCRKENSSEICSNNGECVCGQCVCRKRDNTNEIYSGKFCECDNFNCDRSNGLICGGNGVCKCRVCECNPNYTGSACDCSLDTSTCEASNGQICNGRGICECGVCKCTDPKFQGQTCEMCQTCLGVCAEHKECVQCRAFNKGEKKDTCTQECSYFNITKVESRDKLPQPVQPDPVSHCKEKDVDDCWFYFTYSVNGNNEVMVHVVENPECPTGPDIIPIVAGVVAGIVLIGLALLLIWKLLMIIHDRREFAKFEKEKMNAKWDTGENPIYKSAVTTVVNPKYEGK
Sequence of Integrin beta-1 (Homo sapiens) + Integrin alpha-4 (Homo sapiens) (P13612 whole entry, looked up): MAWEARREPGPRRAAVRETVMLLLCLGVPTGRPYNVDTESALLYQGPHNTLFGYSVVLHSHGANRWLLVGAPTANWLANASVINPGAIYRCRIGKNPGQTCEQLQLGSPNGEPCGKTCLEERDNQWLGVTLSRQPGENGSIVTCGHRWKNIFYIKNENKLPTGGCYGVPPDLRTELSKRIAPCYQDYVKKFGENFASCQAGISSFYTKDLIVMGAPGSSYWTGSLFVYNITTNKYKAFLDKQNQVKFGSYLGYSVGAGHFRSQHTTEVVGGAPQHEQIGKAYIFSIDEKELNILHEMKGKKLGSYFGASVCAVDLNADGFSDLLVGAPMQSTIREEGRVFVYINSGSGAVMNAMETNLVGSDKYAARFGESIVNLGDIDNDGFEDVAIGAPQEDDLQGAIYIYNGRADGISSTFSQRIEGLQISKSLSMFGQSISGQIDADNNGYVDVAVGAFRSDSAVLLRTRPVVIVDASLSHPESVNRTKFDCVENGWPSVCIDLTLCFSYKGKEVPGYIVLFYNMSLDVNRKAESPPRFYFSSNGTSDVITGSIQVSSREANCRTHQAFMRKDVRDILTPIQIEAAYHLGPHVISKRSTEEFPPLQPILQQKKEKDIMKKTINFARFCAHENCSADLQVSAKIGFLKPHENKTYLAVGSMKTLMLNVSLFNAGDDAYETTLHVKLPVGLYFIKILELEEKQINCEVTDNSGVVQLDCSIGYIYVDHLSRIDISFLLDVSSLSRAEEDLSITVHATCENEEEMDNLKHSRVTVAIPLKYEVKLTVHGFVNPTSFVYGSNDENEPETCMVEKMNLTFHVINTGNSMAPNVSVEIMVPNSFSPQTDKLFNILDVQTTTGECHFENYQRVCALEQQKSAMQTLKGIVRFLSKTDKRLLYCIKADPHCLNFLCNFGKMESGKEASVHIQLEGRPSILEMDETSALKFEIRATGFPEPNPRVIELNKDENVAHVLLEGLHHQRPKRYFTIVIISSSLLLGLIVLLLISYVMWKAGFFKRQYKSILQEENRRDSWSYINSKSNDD

Assay [8] has as its target Beta-adrenergic receptor kinase 1 (Homo sapiens) (UniProt P25098). The assay can be described thus: GRK2 binders displacing RNA aptamer, biochemical, validation, human GRK2, bead flow cytometry (AID 488806;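 active means aptamer binding inhibition above 30%, about 3 SD of noise from non-fluorescent compounds; inactive means inhibition at or below 30%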). The conditions noted are these: bead-bound GRK2, FAM-aptamer displacement, at 10 µM, stronger effect = higher value.
Assay [9] deals with Beta-2 adrenergic receptor (Homo sapiens) (UniProt P07550). The assay can be described thus: agonist-induced loss of surface beta2AR – cell-based, FAP fluorogen, flow cytometry, validation set, pilot screen (AID 504459).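 Further: agonist-driven loss of surface beta2AR via internalization measured by FAP dye flow cytometry.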 The conditions noted are these: Am2.2-beta2AR cells, at 10 µM, stronger effect = higher value.
Sequence of Beta-2 adrenergic receptor (Homo sapiens) (P07550 whole entry, looked up): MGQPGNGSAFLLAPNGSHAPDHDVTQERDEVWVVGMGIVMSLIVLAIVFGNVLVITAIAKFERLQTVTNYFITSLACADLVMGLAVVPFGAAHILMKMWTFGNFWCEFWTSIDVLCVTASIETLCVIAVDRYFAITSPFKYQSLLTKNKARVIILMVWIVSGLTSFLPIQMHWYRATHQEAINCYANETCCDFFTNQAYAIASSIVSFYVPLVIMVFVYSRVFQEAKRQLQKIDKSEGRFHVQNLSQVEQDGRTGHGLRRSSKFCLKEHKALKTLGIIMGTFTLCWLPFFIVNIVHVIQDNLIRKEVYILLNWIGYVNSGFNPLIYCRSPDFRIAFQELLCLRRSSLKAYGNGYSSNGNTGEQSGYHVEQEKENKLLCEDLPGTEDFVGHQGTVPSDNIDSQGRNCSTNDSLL
Assay [10] concerns the target AP-2 complex subunit beta (Homo sapiens) (UniProt P63010). The assay can be described thus: beta-arrestin/AP2 interaction blockers – biochemical, validation set, GST-AP2 beads, flow cytometry, pilot screen (AID 504541;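 active means inhibition above 54%, about 3 SD of non-fluorescent compounds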;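 further: AP2 carries R879A mutation and is captured from E. coli lysate; bead-bound FITC arrestin peptide fluorescence measuring arrestin peptide binding to AP2; 0% = DMSO wells and 100% = excess unlabeled arrestin peptide control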). The conditions noted are these: FITC arrestin peptide, at 10 µM, stronger effect = higher value, AP2 beta2 appendage fragment, R879A mutant.
Assay [11] in a line: cytosolic pH regulators acting via V-ATPase – S. cerevisiae, pHLuorin, HTS validation (AID 504600; in the data active means response above about 15%;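 further: plate controls were DMSO for no effect and reference compound for full effect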). The conditions noted are these: V-ATPase proton transport, at 10 µM, stronger effect = higher value.
Assay [12] relates to anti-desmoglein-3 scFv antibody binding to human DSG3. In words: blockers of pathogenic pemphigus antibody–desmoglein-3 binding – biochemical, validation compound set, bead-based, flow cytometry, pilot screen (AID 588368;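 active means binding below the plate cutoff, the plate median minus 3 SD, with a reading above zero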;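 further: signal is the median channel fluorescence of bead-bound GFP antibody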). The conditions noted are these: Protein G beads, DSG3-Fc, scFv-GFP binding, at 10 µM, stronger effect = lower value.
Assay [13] can be described thus: Nile Red efflux blockade in pump-expressing yeast – validation compound set, multiplex, phenotypic, pilot screen (AID 588506;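 active means efflux inhibition above 0.42, the validation set average plus 4 SD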;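 further: Nile Red retained in cells so higher fluorescence means more efflux inhibition; 0 = negative control wells and 1 = enniatin B 25 µM full block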). The conditions noted are these: S. cerevisiae pump-expressing triplex, Nile Red efflux flow cytometry; at 10 µM; stronger effect = higher value; the pumps come from Candida albicans.
Assay [14] can be described thus: AML differentiation inducers, ER-HoxA9 marrow cells – cell-based, GFP/MAC1 double positive, flow cytometry, validation set, primary screen (AID 588685;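 active means differentiation response of at least 50%, scaled between solvent and reference control, from cells with both markers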;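 further: compound exposure lasts four days before antibody staining and flow analysis; 0% = DMSO wells and 100% = 5 µM fulvestrant positive control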). The conditions noted are these: stronger effect = higher value, normalized: vehicle 0, fulvestrant 100.
Assay [15] can be described thus: calorie-restriction mimetic ROS inhibitors, yeast – validation compound set, pilot screen (AID 2706;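 active means superoxide response below 65% of plate, a cut near 3 SD across the whole screen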;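 further: yeast exposed to compound for one week at 30 degrees C before staining; 100% = mean of all compound wells on the same plate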). The conditions noted are these: S. cerevisiae aging, superoxide DHE fluorescence; at 10 µM, stronger effect = lower value.
For assay [16], the target named is ATP-binding cassette sub-family B member 6 (Homo sapiens) (UniProt Q9NP58). In words: blockers of ABCB6-driven porphyrin uptake – K562-ABCB6 cells, flow cytometry, validation set, pilot screen (AID 588550;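 active means inhibition above the screen-wide mean plus 3 SD, about 51%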;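 further: 0% = DMSO wells and 100% = benzethonium chloride 70 µM positive control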). The conditions noted are these: K562-ABCB6 porphyrin accumulation, 1 h, at 10 µM, stronger effect = higher value.
Sequence of ATP-binding cassette sub-family B member 6 (Homo sapiens) (Q9NP58 whole entry, looked up): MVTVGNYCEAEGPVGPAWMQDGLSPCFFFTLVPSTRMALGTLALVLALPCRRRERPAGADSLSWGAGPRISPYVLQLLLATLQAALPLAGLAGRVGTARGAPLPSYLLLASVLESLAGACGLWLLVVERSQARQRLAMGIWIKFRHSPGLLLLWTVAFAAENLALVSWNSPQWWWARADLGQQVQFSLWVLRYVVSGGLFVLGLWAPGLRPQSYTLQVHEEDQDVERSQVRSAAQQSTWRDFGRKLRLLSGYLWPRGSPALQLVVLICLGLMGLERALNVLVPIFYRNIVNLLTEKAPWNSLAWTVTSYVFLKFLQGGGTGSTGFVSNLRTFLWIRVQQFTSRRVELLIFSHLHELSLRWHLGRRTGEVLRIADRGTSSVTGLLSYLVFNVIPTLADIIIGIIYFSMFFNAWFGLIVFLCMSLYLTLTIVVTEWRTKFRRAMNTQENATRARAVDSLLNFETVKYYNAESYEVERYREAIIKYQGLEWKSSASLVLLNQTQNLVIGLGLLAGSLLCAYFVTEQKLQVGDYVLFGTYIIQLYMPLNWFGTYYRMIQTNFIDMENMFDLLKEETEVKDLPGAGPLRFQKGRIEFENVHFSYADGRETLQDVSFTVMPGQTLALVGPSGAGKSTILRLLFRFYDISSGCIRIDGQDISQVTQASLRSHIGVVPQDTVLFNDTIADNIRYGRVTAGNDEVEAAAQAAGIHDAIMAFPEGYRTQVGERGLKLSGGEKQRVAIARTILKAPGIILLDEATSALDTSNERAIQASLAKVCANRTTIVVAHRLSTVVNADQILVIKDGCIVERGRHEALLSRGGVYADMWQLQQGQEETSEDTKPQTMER

Sequence of AP-2 complex subunit beta (Homo sapiens) (P63010 whole entry, looked up, the tested form may be a part, one chain of several): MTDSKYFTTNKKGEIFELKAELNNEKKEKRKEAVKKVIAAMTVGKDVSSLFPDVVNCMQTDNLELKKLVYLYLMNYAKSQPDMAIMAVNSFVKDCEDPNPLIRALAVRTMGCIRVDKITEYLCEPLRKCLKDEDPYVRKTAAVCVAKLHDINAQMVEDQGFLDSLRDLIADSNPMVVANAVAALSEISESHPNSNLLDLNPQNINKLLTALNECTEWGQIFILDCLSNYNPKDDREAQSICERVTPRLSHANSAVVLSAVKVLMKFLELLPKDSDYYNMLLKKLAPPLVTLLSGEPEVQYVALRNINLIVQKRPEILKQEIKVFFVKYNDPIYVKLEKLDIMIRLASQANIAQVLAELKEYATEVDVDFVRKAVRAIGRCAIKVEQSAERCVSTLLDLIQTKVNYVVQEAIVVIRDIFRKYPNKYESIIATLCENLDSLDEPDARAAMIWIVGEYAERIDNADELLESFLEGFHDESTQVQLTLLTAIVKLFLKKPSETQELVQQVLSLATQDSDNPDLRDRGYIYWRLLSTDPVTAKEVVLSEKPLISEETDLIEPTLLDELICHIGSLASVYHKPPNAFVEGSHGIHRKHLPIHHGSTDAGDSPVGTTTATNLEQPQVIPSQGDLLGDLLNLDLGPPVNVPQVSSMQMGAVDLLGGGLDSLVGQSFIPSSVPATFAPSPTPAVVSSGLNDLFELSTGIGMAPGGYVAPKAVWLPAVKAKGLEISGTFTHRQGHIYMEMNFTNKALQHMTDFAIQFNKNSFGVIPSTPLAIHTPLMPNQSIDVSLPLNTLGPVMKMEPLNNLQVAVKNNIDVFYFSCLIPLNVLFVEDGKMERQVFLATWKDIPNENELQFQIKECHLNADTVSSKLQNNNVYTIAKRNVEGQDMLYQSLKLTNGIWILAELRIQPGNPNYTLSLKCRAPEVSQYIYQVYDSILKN
Sequence of Beta-adrenergic receptor kinase 1 (Homo sapiens) (P25098 whole entry, looked up): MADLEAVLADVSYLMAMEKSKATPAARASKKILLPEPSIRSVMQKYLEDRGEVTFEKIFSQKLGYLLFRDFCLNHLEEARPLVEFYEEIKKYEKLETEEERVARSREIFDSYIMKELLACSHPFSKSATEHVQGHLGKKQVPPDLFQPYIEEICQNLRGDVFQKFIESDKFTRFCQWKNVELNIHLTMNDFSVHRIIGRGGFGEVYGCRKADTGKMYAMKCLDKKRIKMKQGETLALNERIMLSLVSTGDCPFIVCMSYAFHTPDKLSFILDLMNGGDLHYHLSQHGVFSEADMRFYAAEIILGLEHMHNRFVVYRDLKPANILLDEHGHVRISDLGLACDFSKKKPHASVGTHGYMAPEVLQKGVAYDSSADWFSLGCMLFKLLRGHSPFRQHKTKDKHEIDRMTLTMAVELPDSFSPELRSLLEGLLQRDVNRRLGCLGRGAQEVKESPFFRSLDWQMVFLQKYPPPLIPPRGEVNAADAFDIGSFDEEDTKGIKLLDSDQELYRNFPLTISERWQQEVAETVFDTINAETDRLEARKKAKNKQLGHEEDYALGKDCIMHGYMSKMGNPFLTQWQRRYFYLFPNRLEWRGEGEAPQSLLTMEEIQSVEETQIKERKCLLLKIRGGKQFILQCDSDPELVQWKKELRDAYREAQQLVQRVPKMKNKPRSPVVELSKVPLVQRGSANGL

Turning to `Cc1ccc2[nH]c3c(c2c1)CN(C(=O)CN1CCSCC1)CC3`, the percent of DMSO control GFP in [1] was 100% (inactive). In addition, the results for the GFP response vs DMSO in [2] and in [4] were 93% (inactive) and 102% (inactive), respectively. Further, the percent response of DMSO control in assay [3] was 101% (inactive). Further, the GFP response, % of DMSO in [5] was 101% (inactive). The double positive events in assay [6] turned out to be 60.8%. Besides, the vesicle binding response in assay [6] was 66.8% (inactive). Further, the inhibition (as a rule, the drop in the measured response relative to a control, in per cent) in assay [7] is -51.3% (inactive); in assay [10] it was -3.3% (inactive). Further, in assay [8], the aptamer binding inhibition was 0% (inactive). Moreover, the values for the response in assay [9] and in [11] were -263% (inactive) and 0.82% (inactive), respectively. For the same molecule, the binding (% of control) in assay [12] is 439% (inactive). In [13], the efflux inhibition (fraction of control) is -0.04 (inactive). Also, the differentiation response in assay [14] was 28.6% (inactive).
In the case of `Nc1cccc(C(=O)O)c1`, in [1], the percent of DMSO control GFP is 95.5% (inactive). The results for the GFP response vs DMSO in assay [2] and in [4] were 116% (inactive) and 79.2% (inactive), respectively. Moreover, the percent response of DMSO control in [3] is 122% (inactive). Moreover, the double positive events in [6] came to 63.4%. In addition, in [6], the vesicle binding response was 214% (inactive). The results for the inhibition in [7], in assay [10] and in [16] were 10.3% (inactive), -0.66% (inactive) and 6% (inactive), respectively. Also, the superoxide response (% of plate) in assay [15] is 102% (inactive). Besides, the aptamer binding inhibition in [8] is 4% (inactive). For the same molecule, the response is -6.68% (inactive) in assay [9] and 3.11% (inactive) in assay [11]. The binding (% of control) in assay [12] was 102% (inactive). Besides, the efflux inhibition (fraction of control) in assay [13] is 0.05 (inactive). The differentiation response in assay [14] was -0.82% (inactive).
As to `COc1ccc(-c2nc(C)c(C(C)=O)n2O)cc1OC`, in assay [1], the percent of DMSO control GFP was 92.6% (inactive). Besides, the GFP response vs DMSO is 106% (inactive) in assay [2] and 78.1% (inactive) in assay [4]. Besides, in [3], the percent response of DMSO control is 114% (inactive). The same molecule had a double positive events in assay [6] of 52.4%. Moreover, the vesicle binding response in assay [6] was 110% (inactive). Also, the inhibition is 5.49% (inactive) in assay [7], -13.1% (inactive) in assay [10] and 11% (inactive) in [16]. The superoxide response (% of plate) in [15] is 97.4% (inactive). Also, the aptamer binding inhibition in assay [8] was 2% (inactive). Moreover, the response was -10.4% (inactive) in assay [9] and 1.53% (inactive) in assay [11]. The binding (% of control) in assay [12] was 103% (inactive). In addition, in assay [13], the efflux inhibition (fraction of control) is 0.01 (inactive). Also, the differentiation response in [14] was 0% (inactive).
Turning to `CC(=O)OC[C@H]1O[C@@H](n2ncc(=O)[nH]c2=O)[C@H](OC(C)=O)[C@@H]1OC(C)=O`, the percent of DMSO control GFP in assay [1] was 94.8% (inactive). The GFP response vs DMSO was 114% (inactive) in [2] and 78.1% (inactive) in [4]. Further, the percent response of DMSO control in assay [3] is 119% (inactive). In assay [6], this molecule returned a double positive events of 53.4%. In addition, in assay [6], the vesicle binding response was 78.5% (active). The inhibition in assay [7] was 5.49% (inactive); in assay [10], -6.69% (inactive); in [16] it was -40% (inactive). Further, the superoxide response (% of plate) in [15] is 105% (inactive). Further, the aptamer binding inhibition in assay [8] is 6% (inactive). For the same molecule, the figures for the response in assay [9] and in assay [11] were -6.75% (inactive) and -0.17% (inactive), respectively. In assay [12], the binding (% of control) is 109% (inactive). Also, in assay [13], the efflux inhibition (fraction of control) was -0.13 (inactive). Moreover, the differentiation response in assay [14] was 20.5% (inactive).
Consider `C[C@]12CC[C@@H]3c4ccc(OS(=O)(=O)O)cc4CC[C@H]3[C@@H]1CCC2=O`, for which, in assay [1], the percent of DMSO control GFP is 90.6% (inactive). Besides, the values for the GFP response vs DMSO in [2] and in [4] were 120% (inactive) and 79.2% (inactive), respectively. Also, the percent response of DMSO control in assay [3] is 96.6% (inactive). The molecule also showed a double positive events in assay [6] of 73.4%. Besides, the vesicle binding response in [6] was 292% (inactive). For the same molecule, the inhibition in assay [7] was 5.49% (inactive); in assay [10], -3.24% (inactive); in assay [16] it was 11% (inactive). Further, the superoxide response (% of plate) in [15] was 95.8% (inactive). Besides, the aptamer binding inhibition in assay [8] is -3% (inactive). The figures for the response in assay [9] and in [11] were 0.04% (inactive) and 3.54% (inactive), respectively. Further, in assay [12], the binding (% of control) was 104% (inactive). The efflux inhibition (fraction of control) in assay [13] is -0.24 (inactive). Moreover, the differentiation response in assay [14] is 6.55% (inactive).

Values taken from PubChem BioAssay.
